In PubChem BioAssay (EPA / NIEHS):
Inconclusive results are not listed. The source made the active and inactive calls. Rule for the calls, unless noted: active = hit-call score of the fitted dose curve at least 0.9, where 1 is the maximum; inactive = score below 0.9.

What was measured:
[1] = CCTE_Shafer_MEA_dev_correlation_coefficient_mean: CCTE's Neural Network Formation Assay for Mean Correlation Coefficient, Shafer Lab (AID 2284093);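 note: well mean pairwise spike train correlation integrated as AUC over recording days 5 to 12; potency fitted for loss of correlation relative to DMSO vehicle wells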
Method in brief: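 Rat cortical cultures, 1.5 x 10^5 cells/well, dosed from day 0 for 12 days. Spontaneous spikes recorded DIV 5/7/9/12; electrode-pair correlation coefficients averaged, AUC taken. Fit in loss direction vs DMSO.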

[2] = UKN2_HCS_IMR90_neural_migration: University of Konstanz (UKN) Leist Lab Neural Crest Cell Migration Assay in human induced IMR90 Pluripotent Stem Cells (UKN2) (AID 2284204); conditions: actives raise or lower the signal
Method in brief: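 High-content imaging of calcein-AM and Hoechst stained cells quantifies migration into a stopper-defined gap after 24 h compound exposure. Neural crest cells from IMR90 iPSC migrated 24 h in EGF/FGF N2-S medium before dosing; DMSO baseline.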

[3] = UKN4_HCS_LUHMES_neurite_outgrowth: University of Konstanz (UKN) Leist Lab Neurite Outgrowth Assay in human LUHMES cells (UKN4) (AID 2284206); conditions: actives raise or lower the signal
Method in brief: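 Neurite area in dopaminergic-model LUHMES neurons is measured by high-content imaging of calcein-AM after 24 h treatment starting shortly after day-2 replating; Hoechst staining tracks viability.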

[4] = IUF_NPC1b_proliferation_BrdU_72hr: Leibniz Research Institute for Environmental Medicine (IUF) 72-hour Neural Progenitor Cell Bromodeoxyuridine (BrdU) Proliferation Assay (NPC1b) (AID 2284207)
Method in brief: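 Human fetal cortex-derived (GW 16-19) neural progenitor spheres, 0.25-0.35 mm, one per well in EGF/FGF proliferation medium, exposed to compound for 72 h at 37C, pH 7.2-7.6. BrdU incorporation over the final 16 h read by luminescence ELISA, relative to DMSO.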

[5] = IUF_NPC1a_proliferation_area_72hr: Leibniz Research Institute for Environmental Medicine (IUF) 72-hour Neural Progenitor Cell Proliferation Area Assay (NPC1a) (AID 2284208)
Method in brief: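 Single 0.25–0.35 mm human fetal neural progenitor spheres in proliferation medium with EGF and FGF, exposed 72 h from plating without renewal at 37C, pH 7.2-7.6. Sphere area growth measured by automated phase-contrast imaging, relative to DMSO.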

[6] = IUF_NPC1_viability_72hr: Viability Assessment at 72 hours in the Leibniz Research Institute for Environmental Medicine (IUF) Neural Progenitor Cell Proliferation Assay (NPC1) (AID 2284209)
Method in brief: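 Three-day continuous exposure of human neural progenitor spheres under EGF/FGF-driven proliferation; cell viability scored by alamar blue signal versus DMSO.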

[7] = UKN4_HCS_LUHMES_cell_viability: Viability Assessment in the University of Konstanz (UKN) Leist Lab Neurite Outgrowth Assay in human LUHMES cells (UKN4) (AID 2284232)
Method in brief: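 Measured in replated, 2-day-differentiated LUHMES cells treated 24 h; stained 30 min with H-33342 and calcein-AM before high-content imaging.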

[8] = UKN2_HCS_IMR90_cell_viability: Viability Assessment in the University of Konstanz (UKN) Leist Lab Neural Crest Cell Migration Assay in human induced IMR90 Pluripotent Stem Cells (UKN2) (AID 2284233);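 note: cells exposed to compound for 24 h after a 24 h migration phase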
Method in brief: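 After calcein-AM/Hoechst staining, viability is quantified by high-content fluorescence imaging, relative to DMSO, in iPSC (IMR90)-derived neural crest cells. Exposure lasts 24 h, starting after a 24 h migration period on PLO/laminin/fibronectin coating.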

[9] = IUF_NPC2a_radial_glia_migration_120hr: Leibniz Research Institute for Environmental Medicine (IUF) 120-hour Neural Progenitor Cell Migration Assay for Radial Glia Migration (NPC2a) (AID 2284298)
Method in brief: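 Human fetal-cortex neural progenitor spheres (0.3 mm) plated on poly-D-lysine/laminin in N2 differentiation medium, exposed 120 h at 37C with half-medium renewal at day 3. Radial glia migration distance (um) measured from Hoechst-stained nuclei images; DMSO baseline.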

[10] = IUF_NPC2a_radial_glia_migration_72hr: Leibniz Research Institute for Environmental Medicine (IUF) 72-hour Neural Progenitor Cell Migration Assay for Radial Glia Migration (NPC2a) (AID 2284299)
Method in brief: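 Spheres of human primary neural progenitors migrate on poly-D-lysine/laminin under compound exposure at 37C, 5% CO2. The 72 h radial glia migration distance comes from brightfield images, measured manually.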

[11] = IUF_NPC3_neuronal_differentiation_120hr: Leibniz Research Institute for Environmental Medicine (IUF) 120-hour Neuronal Differentiation Assay (NPC3) (AID 2284301)
Method in brief: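 Value is percent TUBB3-positive neurons among Hoechst-stained nuclei in the migration area, scored by trained CNN after 120 h differentiation. Primary hNPC spheres on poly-D-lysine/laminin, N2 medium, continuous dosing from day 0, half-refeed day 3; DMSO reference.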

[12] = IUF_NPC4_neurite_length_120hr: Leibniz Research Institute for Environmental Medicine (IUF) 120-hour Neuronal Morphology Assay for Neurite Length (NPC4) (AID 2284302)
Method in brief: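 Neurite length, the mean in um across TUBB3-stained neurons, is derived by skeletonization of high-content images after 120 h differentiation. Compound exposure, 7 concentrations plus solvent control, ran from plating of hNPC spheres on poly-D-lysine/laminin, with medium half-replaced on day 3.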

[13] = IUF_NPC5_oligodendrocyte_differentiation_120hr: Leibniz Research Institute for Environmental Medicine (IUF) 120-hour Oligodendrocyte Differentiation Assay (NPC5) (AID 2284304; active = hit-call score of the fitted dose curve at least 0.9, where 1 is the maximum;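 note: primary human fetal neural progenitor spheres plated to migrate and differentiate; share of O4-positive cells among Hoechst nuclei found by CNN image analysis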)
Method in brief: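 Human fetal neural progenitor spheres (0.3 mm) plated on poly-D-lysine/laminin in N2 differentiation medium and exposed for 120 h at 7 concentrations, with half-medium renewal at day 3. O4-positive cells identified by CNN, expressed as percent of Hoechst nuclei.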

[14] = IUF_NPC4_neurite_area_120hr: Leibniz Research Institute for Environmental Medicine (IUF) 120-hour Neuronal Morphology Assay for Neurite Area (NPC4) (AID 2284305; active = hit-call score of the fitted dose curve at least 0.9, where 1 is the maximum)
Method in brief: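 Neurite area (pixels, nuclei excluded) of TUBB3-positive neurons from hNPC spheres differentiating 5 days under continuous exposure at 37 C, 5% CO2. High-content imaging; loss of signal versus DMSO control across 7 concentrations.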

[15] = IUF_NPC2-5_cytotoxicity_120hr: Cytotoxicity Assessment at 120 hours in the Leibniz Research Institute for Environmental Medicine (IUF) Neural Progenitor Cell Migration and Differentiation Assay (NPC2-5) (AID 2284307; active = hit-call score of the fitted dose curve at least 0.9, where 1 is the maximum)
Method in brief: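 Human fetal (GW 16-19) neural progenitor spheres (0.3 mm) plated on poly-D-lysine/laminin in N2 differentiation medium, exposed 120 h with half-medium renewal at day 3; 7 concentrations plus solvent control, DMSO ≤0.1%. LDH release in supernatant read by resorufin fluorescence.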

[16] = IUF_NPC2-5_cell_number_120hr: Cell Number Assessment at 120 hours in the Leibniz Research Institute for Environmental Medicine (IUF) Neural Progenitor Cell Migration and Differentiation Assay (NPC2-5) (AID 2284308);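 note: count of Hoechst-stained nuclei in migration zone around plated human neural progenitor spheres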
Method in brief: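 Human fetal neural progenitor spheres (0.3 mm) plated on poly-D-lysine/laminin in N2 differentiation medium, exposed five days across 7 concentrations with half-medium refresh at day 3. Hoechst-positive nuclei counted in migration area at 120 h, relative to DMSO.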

[17] = IUF_NPC2-5_viability_120hr: Viability Assessment at 120 hours in the Leibniz Research Institute for Environmental Medicine (IUF) Neural Progenitor Cell Migration and Differentiation Assay (NPC2-5) (AID 2284312)
Method in brief: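 Alamar blue resorufin fluorescence read after 5 days of differentiation, with compound present from day 0 and replenished at day 3. Primary hNPC spheres on laminin-coated plates, 37C; seven concentrations plus solvent control, fitted against DMSO.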

Measured: AC50

C[n+]1ccc(-c2ccccc2)cc1
active: [1] 8.7 µM | [3] 2.69 µM | [4] 4.54 µM | [5] 18.7 µM
inactive: all other assays above
